The record followed here is PubChem BioAssay (Tox21).

Experiment [1] can be described thus: qHTS RealTime-Glo MT Cell Viability Assay in HepG2 cells - 40 hour (AID 1224870). Note: nearly all actives have a fitted effect of over 50% in size. Note: potency is the fitted concentration of half-maximal effect. The method in brief: (§1)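 HepG2 cells (600/well) mixed with RealTime-Glo MT reagent, settled 5 h at 37 C/5% CO2 before compound addition. Nonlytic NanoLuc luminescence from viable-cell prosubstrate reduction read repeatedly during 40 h treatment at 37 C.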
A general note: Quantitative high-throughput screening tests each substance at several concentrations.

The nature of experiment [2]: A CellTox Green Cytotoxicity Assay to monitor cytotoxicity in HEK293 cells - 40 hour (AID 1224871). Note: nearly all actives have a fitted effect of over 45% in size. Note: potency is the fitted concentration of half-maximal effect. The method in brief:
(§2)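 HEK293 cells, 600/well, were preincubated 5 hours and then exposed to compounds at 37 C for up to 40 hours. A cell-impermeant cyanine dye staining dead-cell DNA was read by fluorescence at 0, 8, 16, 24, 32 and 40 h time points.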

A short description of experiment [3]: qHTS RealTime-Glo MT Cell Viability Assay in HEK293 cells - 16 hour (AID 1224872). Note: nearly all actives have a fitted effect of over 50% in size. Note: potency is the fitted concentration of half-maximal effect. The method in brief:
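Cells + reagent dispensed (600 cells/well, HEK293) → 5 h at 37 C/5% CO2 → 23 nL compound in DMSO pinned → 40 h at 37 C → luminescence read at 0, 8, 16, 24, 32, 40 h.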

A short description of experiment [4]: qHTS RealTime-Glo MT Cell Viability Assay in HEK293 cells - 40 hour (AID 1224874). Note: nearly all actives have a fitted effect of over 50% in size. Note: potency is the fitted concentration of half-maximal effect. The settings on record: RealTime-Glo luminescence; max response: stronger effect = lower value. The method in brief: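 600 cells/well were plated with the nonlytic NanoLuc/prosubstrate reagent, pre-incubated 5 h, then given 23 nL of compound in DMSO. Incubation at 37 C for 40 h, with luminescence from viable-cell-reduced substrate read repeatedly from 0 h.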

The nature of experiment [5]: A CellTox Green Cytotoxicity Assay to monitor cytotoxicity in HEK293 cells - 24 hour (AID 1224875). Note: series mostly up to about 77 µM; nearly all actives have a fitted effect of over 45% in size. The method, boiled down: as §2
Experiment [6] in a line: A CellTox Green Cytotoxicity Assay to monitor cytotoxicity in HepG2 cells - 16 hour (AID 1224876). Note: nearly all actives have a fitted effect of over 45% in size. The method, boiled down: (§3)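 HepG2 cells, 600/well, preincubated 5 h with CellTox Green dye, then exposed to Tox21 compounds in DMSO at 37 C for up to 40 h. Dead-cell DNA fluorescence read at the indicated time point.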
Experiment [7] in a line: qHTS RealTime-Glo MT Cell Viability Assay in HepG2 cells - 32 hour (AID 1224877). Note: nearly all actives have a fitted effect of over 55% in size. The method, boiled down:
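Real-time, nonlytic viability: 600 HepG2 cells/well mixed with NanoLuc enzyme plus prosubstrate; 5 h settle, compound (DMSO) added by pintool; luminescence monitored over 40 h at 37 C.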

The nature of experiment [8]: A CellTox Green Cytotoxicity Assay to monitor cytotoxicity in HepG2 cells - 24 hour (AID 1224878). Note: nearly all actives have a fitted effect of over 45% in size. Note: potency is the fitted concentration of half-maximal effect. The method, boiled down: as §3
A short description of experiment [9]: A CellTox Green Cytotoxicity Assay to monitor cytotoxicity in HepG2 cells - 40 hour (AID 1224879). Note: nearly all actives have a fitted effect of over 40% in size. The method in brief: as §3
Experiment [10] can be described thus: qHTS RealTime-Glo MT Cell Viability Assay in HepG2 cells - 8 hour (AID 1224873). Note: nearly all actives have a fitted effect of over 55% in size. The method in brief: as §1

Results filed as inconclusive are left out. Values without a mark were called inactive. Activity calls are given as the source filed them. Calls come from the whole dose curve; as a rule, active = well fitted curve in the direction sought with a large enough effect in the repeat runs; inconclusive = weak or mixed curves; inactive = no such curve, though single readings can be large; an effect the other way counts as inactive or inconclusive.
% is set by controls: 0 for no effect and ±100 for the full control effect.

Take `CC1=CC[C@@]23C[C@@H]1C(C)(C)[C@@H]2CC[C@H]3C`: the Potency entry in [1], in experiment [2], in [3], in experiment [5], in [6] and in [7] was “inactive” throughout. Further, the max response in [4] was 1.49%.
Turning to `CCSC(=O)N(CC)CC`, the Potency result in experiment [1], in experiment [2], in experiment [3], in experiment [5], in experiment [6] and in experiment [7] was “inactive” throughout. The Potency entry in experiment [8] and in experiment [9] was “inactive” each time. For the same compound, the max response in experiment [4] is 0.524%.
Turning to `CC(C)(C)S`, the Potency entry in [1], in [2], in experiment [3], in [5], in [6] and in experiment [7] was “inactive” in each case. For the same compound, the Potency result in [8] was “inactive”.
On to `NC(=O)c1ccccc1[N+](=O)[O-]`, for which the Potency entry in experiment [1], in [2], in experiment [3], in [5] and in [6] was “inactive” each time. Moreover, in [4], the max response was 13.7%.
Regarding `O=C(O)c1cccc(Oc2ccccc2)c1`, the Potency entry in [1], in [2], in experiment [3], in [5], in experiment [6] and in experiment [7] was “inactive” each time. The Potency entry in experiment [8] and in experiment [9] was “inactive” throughout.
Regarding `COc1ccc(/C=C/C(=O)c2ccc(OC)cc2OC)cc1`, the Potency result in [1], in experiment [2], in [3], in [10], in experiment [6] and in experiment [7] was “inactive” in each case.
As to `O=C1[C@@H]2[C@H]3CC[C@H](C3)[C@@H]2C(=O)N1CCCCN1CCN(c2ncccn2)CC1`, the Potency entry in [1], in experiment [2], in [3], in [10] and in [7] was “inactive” throughout.
On to `CCCCCCCCCCCC(=O)OCC(O)CO` (centres undefined), for which the Potency result in experiment [1], in experiment [2], in experiment [3], in experiment [10], in experiment [6] and in [7] was “inactive” throughout. The Potency entry in experiment [9] was “inactive”.
For `CCN(CC)CCOC(=O)C(c1ccccc1)c1ccccc1`, the Potency result in [1], in experiment [2], in [3], in [5], in experiment [7] and in experiment [8] was “inactive” throughout. In addition, in experiment [9], the Potency entry is “inactive”. Moreover, the max response in experiment [4] was 0.0208%.
As for `CC(C)(O)c1coc(S(=O)(=O)NC(=O)Nc2c3c(cc4c2CCC4)CCC3)c1`, the Potency entry in [1], in experiment [2], in experiment [3], in experiment [5] and in [7] was “inactive” in each case. Moreover, in experiment [4], the max response was 21.1%.
As for `CO[C@@H]1[C@@H](OC)[C@H](C)[C@@](O)(CC(=O)O)O[C@H]1[C@H](C)[C@H]1O[C@@]2(CC[C@@](C)([C@H]3CC[C@@](C)([C@@H]4O[C@@H]([C@H]5O[C@](C)(O)[C@H](C)C[C@@H]5C)C[C@@H]4OC4C[C@H](OC)[C@@H](OC)[C@H](C)O4)O3)O2)C[C@H](O)[C@H]1C` (some centres undefined), the Potency in experiment [1] was 6.01 µM (active); in experiment [2], 4.77 µM (active); in experiment [3], 5.35 µM (active); in [4], 2.39 µM (active); in [8] it was 12 µM (active). Also, the Potency result in [5] is “inactive”.
As for `CCc1ccc(C)cc1`, the Potency result in experiment [1], in experiment [2], in experiment [3], in experiment [5], in experiment [6] and in experiment [7] was “inactive” in each case. Also, the Potency entry in experiment [8] and in experiment [9] was “inactive” each time. The max response in [4] is 11.4%.
As for `CC(C)(O)CCc1ccccc1`, the Potency entry in [1], in experiment [2], in experiment [3], in experiment [10], in experiment [5] and in experiment [6] was “inactive” each time. Also, the Potency entry in experiment [8] and in experiment [9] was “inactive” throughout.
As for `CC(=O)OCC(=O)[C@@]1(OC(C)=O)[C@@H](C)C[C@H]2[C@@H]3C[C@H](F)C4=CC(=O)C=C[C@]4(C)[C@@]3(F)[C@@H](O)C[C@@]21C`, the Potency entry in experiment [1], in experiment [2], in [3], in experiment [5], in experiment [7] and in experiment [8] was “inactive” each time. Besides, the Potency result in experiment [9] is “inactive”.
As to `COc1cc(NC(C)CCCN)c2ncccc2c1` (centres undefined), the Potency entry in experiment [1], in [2], in [3], in [5], in experiment [6] and in experiment [7] was “inactive” each time. Further, the Potency entry in experiment [8] and in experiment [9] was “inactive” each time. In addition, in experiment [4], the max response is -12.5%.
Turning to `CCCCOC(=O)CCCCC(=O)OCCCC`, the Potency result in [1], in experiment [2], in experiment [3], in experiment [10], in experiment [5] and in experiment [7] was “inactive” each time. In addition, the Potency entry in experiment [8] and in experiment [9] was “inactive” throughout.
Regarding `COC1CCC=CO1` (centres undefined), the Potency entry in experiment [1], in [2], in experiment [3], in experiment [10], in [6] and in experiment [7] was “inactive” throughout. For the same compound, the Potency result in experiment [8] and in experiment [9] was “inactive” each time.
As to `C=CC(=O)NC(C)C`, the Potency result in experiment [1], in experiment [2], in [3], in experiment [5], in experiment [6] and in [7] was “inactive” in each case. Moreover, the Potency entry in experiment [8] and in experiment [9] was “inactive” in each case. The max response in experiment [4] is 9.7%.
Turning to `O=C1NC(=O)c2cccc3cccc1c23`, the Potency entry in experiment [1], in experiment [2], in [3], in [5], in [6] and in experiment [7] was “inactive” each time. In addition, the Potency entry in [8] and in [9] was “inactive” throughout. In experiment [4], the max response is -4.43%.
Consider `CC(=O)OCC(C)C`, for which the Potency result in experiment [1], in experiment [2], in experiment [3], in experiment [10], in experiment [5] and in experiment [7] was “inactive” in each case. Further, the Potency result in experiment [9] is “inactive”.
On to `CCN(CC)c1ccc(C(=C2C=CC(=[N+](CC)CC)C=C2)c2ccc(S(=O)(=O)O)cc2S(=O)(=O)[O-])cc1`, for which the Potency entry in [1], in experiment [2], in experiment [3], in experiment [5], in [6] and in experiment [7] was “inactive” each time. For the same compound, in experiment [9], the Potency entry is “inactive”. Moreover, in experiment [4], the max response was -1.18%.
In the case of `Nc1c(Cl)cc(Cl)cc1[N+](=O)[O-]`, the Potency entry in experiment [1], in experiment [2], in experiment [3] and in [5] was “inactive” in each case. Besides, the max response in [4] was 7.12%.
`Nc1ccn([C@H]2CS[C@@H](CO)O2)c(=O)n1`: the Potency result in [1], in experiment [2], in experiment [3], in experiment [10], in experiment [5] and in [7] was “inactive” throughout. Further, in [8], the Potency entry is “inactive”.
Regarding `CC(C)OC(=O)c1ccccc1C(=O)OC(C)C`, the Potency entry in experiment [1], in [2], in experiment [3], in experiment [5], in experiment [6] and in experiment [7] was “inactive” each time. Besides, the Potency entry in experiment [8] is “inactive”. Besides, the max response in experiment [4] was -14%.
For `C=C(C)C(=O)OCCC(F)(F)C(F)(F)C(F)(F)C(F)(F)C(F)(F)C(F)(F)F`, the Potency entry in [1], in [2], in experiment [3], in [10], in [5] and in [7] was “inactive” throughout. For the same compound, in experiment [8], the Potency entry was “inactive”.
